Test results: ChEMBL document CHEMBL1961873, “Compounds: GSK PKIS; Assays: Nanosyn kinase panel” (2012)

Assays:
[1] = target: Rho-associated protein kinase 1 (Homo sapiens) (UniProt Q13464); settings: at 1 µM;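 note: reported values are mean percent inhibition of ROCK1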
[2] = target: Rho-associated protein kinase 2 (Homo sapiens) (UniProt O75116); settings: at 0.1 µM
[3] = target: Rho-associated protein kinase 2 (Homo sapiens) (UniProt O75116); settings: at 1 µM
[4] = target: Ribosomal protein S6 kinase alpha-1 (Homo sapiens) (UniProt Q15418); settings: at 0.1 µM
Chain of Ribosomal protein S6 kinase alpha-1 (Homo sapiens) (Q15418 whole entry): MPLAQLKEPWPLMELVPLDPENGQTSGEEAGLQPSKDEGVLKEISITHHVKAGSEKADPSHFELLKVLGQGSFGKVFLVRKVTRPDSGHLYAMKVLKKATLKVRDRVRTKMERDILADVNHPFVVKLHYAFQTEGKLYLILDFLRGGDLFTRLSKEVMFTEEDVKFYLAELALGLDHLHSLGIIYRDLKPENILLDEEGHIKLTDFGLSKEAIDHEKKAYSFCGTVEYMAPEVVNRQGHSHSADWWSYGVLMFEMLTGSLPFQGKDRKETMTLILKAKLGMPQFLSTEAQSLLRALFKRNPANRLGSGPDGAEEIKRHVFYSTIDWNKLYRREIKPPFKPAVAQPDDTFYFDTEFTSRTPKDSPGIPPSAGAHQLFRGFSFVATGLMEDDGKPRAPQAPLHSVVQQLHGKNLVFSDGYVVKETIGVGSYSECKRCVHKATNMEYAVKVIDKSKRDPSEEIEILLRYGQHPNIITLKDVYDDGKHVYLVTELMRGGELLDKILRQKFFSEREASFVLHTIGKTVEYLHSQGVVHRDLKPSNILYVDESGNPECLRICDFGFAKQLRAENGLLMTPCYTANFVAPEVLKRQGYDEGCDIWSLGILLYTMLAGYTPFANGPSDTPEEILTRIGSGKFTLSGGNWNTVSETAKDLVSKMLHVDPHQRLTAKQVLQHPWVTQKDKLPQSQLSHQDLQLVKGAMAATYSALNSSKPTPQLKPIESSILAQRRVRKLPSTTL

[5] = target: Ribosomal protein S6 kinase alpha-1 (Homo sapiens) (UniProt Q15418); settings: at 1 µM
[6] = target: Ribosomal protein S6 kinase alpha-3 (Homo sapiens) (UniProt P51812); settings: at 0.1 µM
Chain of Ribosomal protein S6 kinase alpha-3 (Homo sapiens) (P51812 whole entry): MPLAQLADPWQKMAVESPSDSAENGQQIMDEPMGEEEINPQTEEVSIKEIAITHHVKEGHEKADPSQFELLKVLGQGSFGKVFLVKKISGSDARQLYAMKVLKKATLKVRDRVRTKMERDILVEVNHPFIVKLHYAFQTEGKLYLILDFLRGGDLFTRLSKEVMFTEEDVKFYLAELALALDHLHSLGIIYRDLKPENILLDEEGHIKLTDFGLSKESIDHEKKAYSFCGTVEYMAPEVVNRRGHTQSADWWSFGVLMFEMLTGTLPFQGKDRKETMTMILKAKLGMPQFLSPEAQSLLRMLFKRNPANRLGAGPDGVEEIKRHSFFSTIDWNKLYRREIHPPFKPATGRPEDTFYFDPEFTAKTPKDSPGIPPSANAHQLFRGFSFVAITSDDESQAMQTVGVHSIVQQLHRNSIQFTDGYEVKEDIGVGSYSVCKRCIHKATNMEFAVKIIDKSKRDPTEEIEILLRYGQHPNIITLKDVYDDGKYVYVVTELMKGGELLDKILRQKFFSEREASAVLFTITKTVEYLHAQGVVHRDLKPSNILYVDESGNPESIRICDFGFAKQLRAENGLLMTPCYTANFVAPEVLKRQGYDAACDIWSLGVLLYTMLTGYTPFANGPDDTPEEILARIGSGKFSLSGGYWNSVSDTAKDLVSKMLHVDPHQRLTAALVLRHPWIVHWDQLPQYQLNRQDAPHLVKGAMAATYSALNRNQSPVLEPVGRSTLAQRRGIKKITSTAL

[7] = target: Ribosomal protein S6 kinase alpha-3 (Homo sapiens) (UniProt P51812); settings: at 1 µM
[8] = target: Ribosomal protein S6 kinase alpha-2 (Homo sapiens) (UniProt Q15349); settings: at 0.1 µM
[9] = target: Ribosomal protein S6 kinase alpha-2 (Homo sapiens) (UniProt Q15349); settings: at 1 µM
[10] = target: Ribosomal protein S6 kinase alpha-6 (Homo sapiens) (UniProt Q9UK32); settings: at 0.1 µM
Chain of Ribosomal protein S6 kinase alpha-6 (Homo sapiens) (Q9UK32 whole entry): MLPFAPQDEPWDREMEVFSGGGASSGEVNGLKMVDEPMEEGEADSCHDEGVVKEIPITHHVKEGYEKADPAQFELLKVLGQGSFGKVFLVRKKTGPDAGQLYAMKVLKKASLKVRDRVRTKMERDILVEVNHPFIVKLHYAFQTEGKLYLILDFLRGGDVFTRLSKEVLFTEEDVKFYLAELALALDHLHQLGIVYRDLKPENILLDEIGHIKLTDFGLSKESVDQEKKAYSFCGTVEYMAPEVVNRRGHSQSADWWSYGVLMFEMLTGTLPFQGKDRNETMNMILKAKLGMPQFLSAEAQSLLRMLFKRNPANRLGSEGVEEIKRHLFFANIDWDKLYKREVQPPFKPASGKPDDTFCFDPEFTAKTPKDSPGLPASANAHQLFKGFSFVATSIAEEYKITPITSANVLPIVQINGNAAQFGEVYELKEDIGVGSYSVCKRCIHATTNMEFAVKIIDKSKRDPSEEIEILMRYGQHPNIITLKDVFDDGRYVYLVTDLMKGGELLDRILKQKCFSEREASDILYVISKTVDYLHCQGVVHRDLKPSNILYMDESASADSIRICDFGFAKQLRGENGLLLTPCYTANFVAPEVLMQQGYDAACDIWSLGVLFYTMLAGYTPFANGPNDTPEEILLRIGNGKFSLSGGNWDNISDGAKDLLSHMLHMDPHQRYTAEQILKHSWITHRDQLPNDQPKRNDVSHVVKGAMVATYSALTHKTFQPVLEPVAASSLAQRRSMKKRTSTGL

[11] = target: Ribosomal protein S6 kinase alpha-6 (Homo sapiens) (UniProt Q9UK32); settings: at 1 µM
[12] = target: T1, Serine/threonine-protein kinase Sgk1 (Homo sapiens) (UniProt O00141); settings: at 0.1 µM
T1 sequence (whole entry): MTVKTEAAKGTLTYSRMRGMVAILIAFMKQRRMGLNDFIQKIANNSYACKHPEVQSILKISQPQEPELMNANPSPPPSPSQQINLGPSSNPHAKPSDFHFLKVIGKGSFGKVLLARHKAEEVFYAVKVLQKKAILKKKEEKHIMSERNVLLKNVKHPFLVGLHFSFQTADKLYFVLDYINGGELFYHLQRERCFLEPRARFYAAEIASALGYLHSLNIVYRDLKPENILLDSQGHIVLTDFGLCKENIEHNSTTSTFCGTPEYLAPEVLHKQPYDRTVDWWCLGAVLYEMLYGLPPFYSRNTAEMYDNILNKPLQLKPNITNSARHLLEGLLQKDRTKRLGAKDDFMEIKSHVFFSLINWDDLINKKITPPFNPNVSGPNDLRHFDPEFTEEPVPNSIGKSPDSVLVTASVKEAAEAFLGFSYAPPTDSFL

[13] = target: T1, Serine/threonine-protein kinase Sgk1 (Homo sapiens); settings: at 1 µM
[14] = target: T2, Serine/threonine-protein kinase Sgk2 (Homo sapiens) (UniProt Q9HBY8); settings: at 0.1 µM
T2 sequence (whole entry): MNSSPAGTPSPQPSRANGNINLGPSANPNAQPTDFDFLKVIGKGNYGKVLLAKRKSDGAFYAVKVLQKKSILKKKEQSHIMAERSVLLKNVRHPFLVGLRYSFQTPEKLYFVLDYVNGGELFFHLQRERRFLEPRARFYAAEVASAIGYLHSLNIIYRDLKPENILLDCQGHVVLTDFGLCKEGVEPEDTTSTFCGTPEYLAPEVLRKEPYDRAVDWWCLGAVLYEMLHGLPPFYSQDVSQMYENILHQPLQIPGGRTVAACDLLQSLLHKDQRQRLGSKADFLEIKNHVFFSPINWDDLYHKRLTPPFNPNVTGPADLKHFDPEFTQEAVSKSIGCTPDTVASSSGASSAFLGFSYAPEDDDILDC

[15] = target: T2, Serine/threonine-protein kinase Sgk2 (Homo sapiens); settings: at 1 µM
[16] = target: T3, Serine/threonine-protein kinase Sgk3 (Homo sapiens) (UniProt Q96BR1); settings: at 0.1 µM
T3 sequence (whole entry): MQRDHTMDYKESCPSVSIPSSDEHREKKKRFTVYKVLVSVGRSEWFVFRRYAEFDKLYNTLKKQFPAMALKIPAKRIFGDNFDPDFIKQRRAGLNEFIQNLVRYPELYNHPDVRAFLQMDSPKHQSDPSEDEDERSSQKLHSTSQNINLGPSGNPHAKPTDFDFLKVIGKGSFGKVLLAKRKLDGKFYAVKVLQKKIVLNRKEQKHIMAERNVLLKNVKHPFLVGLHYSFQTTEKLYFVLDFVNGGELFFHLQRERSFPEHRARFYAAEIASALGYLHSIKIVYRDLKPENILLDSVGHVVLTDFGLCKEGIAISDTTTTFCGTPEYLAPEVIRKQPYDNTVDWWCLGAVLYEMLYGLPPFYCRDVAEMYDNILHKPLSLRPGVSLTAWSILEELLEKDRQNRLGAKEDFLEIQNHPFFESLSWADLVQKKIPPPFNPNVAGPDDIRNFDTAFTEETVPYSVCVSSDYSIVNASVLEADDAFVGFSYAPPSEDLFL

[17] = target: T3, Serine/threonine-protein kinase Sgk3 (Homo sapiens); settings: at 1 µM
[18] = target: 5'-AMP-activated protein kinase catalytic subunit alpha-1 (Homo sapiens) (UniProt Q13131); settings: at 0.1 µM
Chain of 5'-AMP-activated protein kinase catalytic subunit alpha-1 (Homo sapiens) (Q13131 whole entry, looked up): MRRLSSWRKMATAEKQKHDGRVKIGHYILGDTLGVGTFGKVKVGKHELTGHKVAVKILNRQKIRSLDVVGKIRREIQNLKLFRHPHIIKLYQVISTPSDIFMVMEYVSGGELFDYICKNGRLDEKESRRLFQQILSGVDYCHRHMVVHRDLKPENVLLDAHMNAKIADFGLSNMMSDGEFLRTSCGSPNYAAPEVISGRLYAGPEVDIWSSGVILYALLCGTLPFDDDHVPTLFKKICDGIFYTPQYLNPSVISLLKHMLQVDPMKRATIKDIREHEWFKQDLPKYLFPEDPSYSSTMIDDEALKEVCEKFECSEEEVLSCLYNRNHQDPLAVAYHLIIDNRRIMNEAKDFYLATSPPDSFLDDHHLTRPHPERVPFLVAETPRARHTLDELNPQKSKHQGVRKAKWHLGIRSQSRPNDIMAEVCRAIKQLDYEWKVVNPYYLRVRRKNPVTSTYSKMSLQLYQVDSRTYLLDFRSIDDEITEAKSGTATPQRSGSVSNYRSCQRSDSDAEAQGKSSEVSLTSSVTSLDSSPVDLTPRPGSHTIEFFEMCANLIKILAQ

[19] = target: 5'-AMP-activated protein kinase catalytic subunit alpha-1 (Homo sapiens) (UniProt Q13131); settings: at 1 µM
[20] = target: 5'-AMP-activated protein kinase catalytic subunit alpha-2 (Homo sapiens) (UniProt P54646); settings: at 0.1 µM;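 note: mean inhibition measured on the AMPK complex of alpha2, beta1 and gamma1 subunits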
Chain of 5'-AMP-activated protein kinase catalytic subunit alpha-2 (Homo sapiens) (P54646 whole entry, looked up): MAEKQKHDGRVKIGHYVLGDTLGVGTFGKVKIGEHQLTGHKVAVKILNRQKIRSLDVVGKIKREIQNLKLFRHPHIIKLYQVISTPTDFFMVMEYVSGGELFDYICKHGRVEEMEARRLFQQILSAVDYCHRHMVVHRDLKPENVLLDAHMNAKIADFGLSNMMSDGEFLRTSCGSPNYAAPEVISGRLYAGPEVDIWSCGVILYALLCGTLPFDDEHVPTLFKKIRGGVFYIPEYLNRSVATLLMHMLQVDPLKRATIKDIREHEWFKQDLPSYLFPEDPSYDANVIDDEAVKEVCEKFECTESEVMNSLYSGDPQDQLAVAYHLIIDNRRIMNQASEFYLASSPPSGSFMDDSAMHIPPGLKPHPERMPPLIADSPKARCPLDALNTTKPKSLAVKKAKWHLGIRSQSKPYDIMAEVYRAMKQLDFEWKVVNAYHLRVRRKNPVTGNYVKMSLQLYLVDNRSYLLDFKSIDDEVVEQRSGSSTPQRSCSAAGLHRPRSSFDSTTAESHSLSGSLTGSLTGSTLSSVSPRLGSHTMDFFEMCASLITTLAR

Chain of Rho-associated protein kinase 1 (Homo sapiens) (Q13464 2-1354 limits assumed): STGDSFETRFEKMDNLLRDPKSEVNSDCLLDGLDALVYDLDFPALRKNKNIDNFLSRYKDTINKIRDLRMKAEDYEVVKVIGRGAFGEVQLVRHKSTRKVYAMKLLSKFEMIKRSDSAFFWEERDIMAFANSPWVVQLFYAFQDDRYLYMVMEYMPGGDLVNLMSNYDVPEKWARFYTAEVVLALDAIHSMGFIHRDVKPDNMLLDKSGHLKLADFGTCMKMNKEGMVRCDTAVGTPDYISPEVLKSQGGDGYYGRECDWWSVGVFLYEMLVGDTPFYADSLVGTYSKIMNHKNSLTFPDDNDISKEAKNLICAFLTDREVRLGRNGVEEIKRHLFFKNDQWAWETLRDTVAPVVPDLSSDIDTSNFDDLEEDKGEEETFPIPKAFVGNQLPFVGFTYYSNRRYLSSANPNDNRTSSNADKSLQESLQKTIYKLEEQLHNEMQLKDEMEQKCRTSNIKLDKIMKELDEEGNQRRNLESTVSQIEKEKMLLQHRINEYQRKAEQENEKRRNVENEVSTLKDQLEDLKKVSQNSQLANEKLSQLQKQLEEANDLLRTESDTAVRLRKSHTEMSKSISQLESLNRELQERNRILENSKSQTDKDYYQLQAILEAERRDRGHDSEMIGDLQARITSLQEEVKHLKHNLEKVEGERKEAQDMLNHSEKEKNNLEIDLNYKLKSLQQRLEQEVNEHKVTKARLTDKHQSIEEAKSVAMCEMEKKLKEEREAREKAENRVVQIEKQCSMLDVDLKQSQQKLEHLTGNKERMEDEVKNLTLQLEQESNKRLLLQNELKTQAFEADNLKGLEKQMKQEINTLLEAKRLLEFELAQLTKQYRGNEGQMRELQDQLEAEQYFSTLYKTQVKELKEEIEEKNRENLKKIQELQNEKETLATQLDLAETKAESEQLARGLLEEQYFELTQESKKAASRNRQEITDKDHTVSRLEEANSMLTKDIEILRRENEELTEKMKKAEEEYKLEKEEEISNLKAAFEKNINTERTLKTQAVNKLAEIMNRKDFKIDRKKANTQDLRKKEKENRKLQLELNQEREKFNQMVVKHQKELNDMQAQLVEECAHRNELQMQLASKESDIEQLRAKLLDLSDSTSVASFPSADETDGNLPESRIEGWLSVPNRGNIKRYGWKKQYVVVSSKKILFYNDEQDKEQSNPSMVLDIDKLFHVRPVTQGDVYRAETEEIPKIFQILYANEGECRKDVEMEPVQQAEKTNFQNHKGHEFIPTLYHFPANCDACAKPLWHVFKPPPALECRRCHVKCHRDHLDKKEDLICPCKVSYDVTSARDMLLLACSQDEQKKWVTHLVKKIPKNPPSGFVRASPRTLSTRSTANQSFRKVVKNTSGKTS

Row | SMILES | inhibition [1] [%] | inhibition [2] [%] | inhibition [3] [%] | inhibition [4] [%] | inhibition [5] [%] | inhibition [6] [%] | inhibition [7] [%] | inhibition [8] [%] | inhibition [9] [%] | inhibition [10] [%] | inhibition [11] [%] | inhibition [12] [%] | inhibition [13] [%] | inhibition [14] [%] | inhibition [15] [%] | inhibition [16] [%] | inhibition [17] [%] | inhibition [18] [%] | inhibition [19] [%] | inhibition [20] [%]
1 | NS(=O)(=O)c1cccc(-c2ccc3c(NC(=O)C4CC4)n[nH]c3c2)c1 | 1.53 | 0.53 | 2.48 | 0.46 | 3.07 | 0.8 | 2.45 | -0.89 | 0.27 | -0.55 | 0.54 | 1.71 | 2.69 | 3.21 | -4.4 | 0.09 | 0.67 | -0.48 | 0.34 | 3.53
2 | COc1cc2c(cc1Nc1nc(N3CCc4ccccc43)c3cc[nH]c3n1)N(C(=O)CN(C)C)CC2 | 1.14 | 0.55 | -1.46 | 0.16 | 0.41 | 0.21 | -1.32 | 0.86 | 0.48 | 1.57 | 0.95 | 0.53 | 1.07 | -0.51 | 2.34 | 1.69 | -0.59 | 2.03 | 0.36 | -1.68
3 | N#Cc1c(NC(=O)c2cccc3ccccc23)sc2c1CCCC2 | 2.34 | 1.81 | 1.22 | 1.91 | 0.22 | 1.01 | 0.5 | 2.55 | 2.14 | 1.14 | 1.27 | 3.76 | 0.45 | 1.09 | 1.34 | 1.65 | 2.42 | 1.14 | 2.66 | 3.83
4 | Cc1ccc(NC(=O)c2ccnc(N3CCCC3)c2)cc1-c1ccc(C(=O)NCC2CC2)cc1 | 7.68 | 5.19 | 7.89 | 3.15 | 5.01 | 2.42 | 6.09 | 3.89 | 5.23 | 2.53 | 4.24 | 5.73 | 4.14 | 2.67 | 6.84 | 1.32 | 1.99 | 6.18 | 7.1 | 6.89
5 | CC1=C(C(=O)Nc2ccc3[nH]ncc3c2)C(c2ccc(Cl)c(Cl)c2)CC(=O)N1 (centres undefined) | 91.8 | 71.2 | 89.9 | 3.44 | 23.6 | 1.88 | 18.9 | 0.64 | 13.2 | 0.12 | 5.82 | 0.54 | 6.57 | 0.96 | 8.76 | 1.38 | 10.8 | 6.35 | 34.8 | 1.12
6 | COc1cccc(-n2ncc3c(N/N=C/c4cccc(F)c4)ncnc32)c1 | 2.09 | 1.84 | 2.56 | 1.59 | 1.07 | 2.2 | 2.55 | 2.85 | 3.5 | 1.48 | 3.07 | 1.3 | 2.87 | -1.45 | 0.6 | -0.55 | 0.75 | 2.52 | 5.15 | 4.7
7 | CS(=O)(=O)CCNCc1ccc(-c2ccc3ncnc(Nc4ccc(OCc5ccccc5)c(Cl)c4)c3c2)o1 | 3.86 | 1.28 | 5.61 | 0.36 | 2.7 | -1.21 | 1.51 | 1.08 | 2.7 | -0.67 | 0.49 | 0.96 | 1.58 | 2.63 | 0.46 | -0.5 | 1.84 | -1.82 | -0.45 | 3.82
8 | CS(=O)(=O)CCNCc1nc(-c2ccc3ncnc(Nc4ccc(F)c(Cl)c4)c3c2)cs1 | 2.92 | 2.45 | 5.8 | 1.4 | 3.63 | 1.07 | 2.43 | -0.57 | 0.84 | 0.69 | 1.36 | 0.28 | 4.55 | 2.82 | -2.15 | 3.08 | 2.67 | 2.39 | 1.3 | -4.68
9 | COC(=O)Nc1nc2cc(Oc3ccc(NC(=O)Nc4cccc(C(=O)O)c4)cc3)ccc2[nH]1 | 1.55 | 2.14 | 5.7 | 1.21 | 2.55 | 1.11 | 1.31 | 0.86 | 2 | 0.08 | 1.45 | 1.3 | 1.96 | 1.67 | 1.89 | -2.29 | 2.6 | 1.04 | 4.37 | -4.37
10 | CS(=O)(=O)Nc1ccc(N/C=C2\C(=O)Nc3ccccc32)cc1 | 1.4 | -0.88 | 1.99 | 1.8 | 9.64 | 1.88 | 9.89 | 0.85 | 13.8 | 0.95 | 11 | 0.01 | 12.3 | -2.1 | 1.93 | -3.12 | -0.79 | 0.57 | 12 | -0.35
11 | NCc1ccc(-c2nc(-c3ccc(Cl)c(O)c3)c(-c3ccncc3)[nH]2)cc1 | 2.17 | -0.88 | 0.95 | -0.63 | 1.3 | -1.01 | -1.09 | 0.29 | 1.53 | 0.47 | 0.03 | 0.62 | 0.21 | 0.15 | – | -0.56 | -0.81 | 0.17 | -1.38 | -2.35
12 | O=C1NC(=O)C(N2CCc3ccccc32)=C1c1ccc(Cl)cc1 | 2.06 | 2.69 | 1.72 | 1.94 | 0.4 | 2.23 | 1.24 | 2.52 | 2.25 | 2.11 | 1.19 | 2.14 | 2.97 | 2.07 | 1.86 | 3.22 | 3 | 0.74 | 4.36 | 4.52
13 | CCn1c(-c2nonc2N)nc2c(N3CCCC3)nccc21 | 22.2 | 3.86 | 30.6 | 0.29 | 7.82 | 0.44 | 4.5 | -0.11 | 7.05 | -0.21 | -0.13 | 0.28 | -1.03 | -2.98 | 2.83 | -0.79 | -0.02 | -0.36 | 0.11 | -8
